Measured values: PubChem BioAssay AID463173 (ICCB-Longwood Screening Facility, Harvard Medical School, 2010)
Out of some 52,000 compounds screened, about 4,300 (8.3%) were called active. The sample holds actives, similar compounds and a random draw of the others, so the mix is not that of the screen. Values without a mark were called inactive. Rule as the data show it: active = survival mostly below about 52% (no sharp cut-off); inactive = mostly above about 56%.

System: DeltatarO mutant
Test: S. aureus survival, RN4220 and DeltatarO strains – OD600, teichoic acid synthesis inhibitors, primary screen (AID 463173)
Conditions: S. aureus RN4220 wild type/DeltatarO growth, OD600, 18 h, hits give low values, screened at 18.75 µg/mL (by protocol)

Structure (SMILES) | survival
O=C(COc1ccc(F)cc1)Nc1ccc(Cl)c(-c2nc3ccccc3[nH]2)c1 | 26% (active)
O=C(NC1CC1)C1CCN(C(=O)c2ccc(Cl)cc2)CC1 | 86%
COc1ccc(CNC(=O)c2ccc(CSc3nc4ccncc4n3Cc3ccccc3F)cc2)cc1 | 62%
COc1ccc(-c2csc3ncnc(Nc4cccc(F)c4)c23)cc1 | 0% (active)
COc1ccc(N2CCN(c3ncnc4c3cnn4C)CC2)cc1 | 75%
Cc1ccc(C)c(CNC(=O)c2sc3ncnc(N(C)C4CCCCC4)c3c2C)c1 | 115%
O=C(c1ccccc1)n1nnc2ccccc21 | 106%
CCCc1nnc(NC(=O)c2nc(S(=O)(=O)Cc3ccc(C)cc3)ncc2Cl)s1 | 47%
COc1ccc(C(=O)Nc2cccc(C(=O)OCc3cc(=O)n4nc(C5CC5)sc4n3)c2)cc1 | 115%
COc1ccc(-c2cn3c(n2)sc2cc(C(=O)NCCCc4ccccc4)ccc23)cc1 | 65%
CC(C)c1ccc(NC2=NCC(=O)N2Cc2ccccc2)cc1 | 87%
CCC(=O)N1CCc2cc(Br)cc(S(=O)(=O)NCCc3ccc(C)cc3)c21 | 85%
CCN1CCCC1CNCC(=O)NC1(C)C2CCC(C2)C1(C)C (stereo unspecified) | 100%
O=S(=O)(NCCc1csc2nc(-c3ccc(Cl)cc3)nn12)c1cccs1 | 84%
COc1cc(Cl)c(C)cc1NC(=O)c1sc2nc3n(c(=O)c2c1C)CCCCC3 | 52%
CC(C)CCOc1ccc(C(=O)NCC2OCCc3ccccc32)cc1 (stereo unspecified) | 39% (active)
CCOc1ccc(CNC(=O)c2ccc3nc(C(C)C)oc3c2)cc1 | 76%
COc1cccc(CNC(=O)CCc2nnc3n(C)c(=O)c4sccc4n23)c1 | 63%

Structure (SMILES) | survival
CCOc1ccccc1CNC(=O)Cn1nc(C)c2nn(-c3ccc(Cl)cc3)c(C)c2c1=O | 101%
CNC(=O)COc1ccc(NC(=O)c2ccc(-c3nn(C)c(=O)c4ccccc34)cc2)cc1 | 75%
COc1ccc2c(C)c(CCC(=O)NCCc3ccc(OC)c(OC)c3)c(=O)oc2c1 | 88%
Cc1cccn2c(=O)cc(COc3ccc(NC(=O)c4cccc(F)c4)cc3)nc12 | 17% (active)
Cc1cccc(C)c1OCCn1c(C2CC(=O)N(Cc3ccc(F)cc3)C2)nc2ccccc21 (stereo unspecified) | 4% (active)
CCOC(=O)Cc1nnc2c(Nc3cc(C)ccc3C)nc3nonc3n12 | 101%
CC1CCC(NC(=O)c2ccc3c(c2)N(Cc2cccc(Cl)c2)C(=O)c2ccccc2S3(=O)=O)CC1 (stereo unspecified) | 74%
O=C(CCn1c(=O)c2sccc2n(Cc2ccc(F)cc2)c1=O)NCc1ccc2c(c1)OCO2 | 89%
CCOC(=O)c1c(C)sc(-c2c(-c3ccc4c(c3)OCCO4)[nH]c3c2c(=O)[nH]c(=O)n3C)c1O | 106%
CCCOc1cccc(C2c3c(-c4ccccc4O)n[nH]c3C(=O)N2Cc2ccco2)c1 (stereo unspecified) | 2% (active)
COc1ccc(C2C(=O)N(C3CCC(C)CC3)CC(=O)N2C2CCCC2)cc1OC (stereo unspecified) | -2% (active)
COc1ccccc1-c1nnc(C2CCN(C(=O)c3cccc(Cl)c3)CC2)o1 | 88%
COC(=O)c1ccc([C@H]2Nc3ccc(S(=O)(=O)Nc4ccc(F)cc4)cc3[C@H]3C=CC[C@H]32)cc1 | 53% (active)
O=S(=O)(c1ccc(Br)cc1)c1nc(-c2ccco2)oc1SCc1ccccc1Cl | 149%
CN1C(=O)C2(c3ccccc31)N(c1ccccc1)C(=O)CS2(=O)=O (stereo unspecified) | 91%
COc1ccc(-c2nc3ccccc3s2)cc1NC(=O)COc1ccccc1C | 142%
CCC(C(=O)NCc1ccccc1Cl)n1nc(C)c2sc3ccccc3c2c1=O (stereo unspecified) | 103%
Cc1ccc(CNCc2ccc3c(c2)n(C)c(=O)n3C)cc1 | 92%
